An excerpt weighted towards active compounds, which were near 6.9% of everything screened.
MPTP inh – inhibitors of mitochondrial permeability transition pore; isolated mouse mitochondria, Ca2+ swelling absorbance, 30 min; 1.4% of 360,000 active; inhibition, % at 10 µM; AID 602449;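 active means inhibition of 50% or more, scaled per plate between neutral and stimulator controls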;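 further: 0% = DMSO wells given calcium and 100% = 1 mM EGTA wells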
NR3A LBD binder – modulators (binders) of human NR3A ligand-binding domain. NR3A LBD differential scanning fluorimetry, Tm shift; 0% = protein alone, 100% = glycine-bound protein. Tm shift relative to glycine control, % at 25 µM. AID 1259313. 2.5% of 340,000 active;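 active means melting temperature shift of at least 10% of the positive control shift, at one fixed dose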
CSC inhib – blocks cancer stem cells | cancer stem cell-like cells viability, luminescence | inhibition, % at 7.5 µM | 1.1% of 300,000 active | AID 2717; in the data active means inhibition above about 75%; inconclusive means no clear call, values can overlap the other calls; tested in HMLE shEcad cells
Beta cell apopt – blocks beta cell apoptosis; INS-1E cytokine-induced death, ATP luminescence, 48 h; percent of positive-control rescue, neutral wells zero; protection from apoptosis, % (concentration not given with the values); 0.8% of 300,000 active; AID 435005;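 active means Every replicate reaches about 75%, or at least half do and their mean reaches it too, limit read from the data; inconclusive means At least half of replicates reach the limit but their mean does not; inactive means Under half of replicates reach the limit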;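 further: 0% = cytokine-treated negative control wells and 100% = positive control rescue; higher means more ATP so stronger rescue from cytokine killing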
Mdm2-MdmX inh – disrupts the human Mdm2-MdmX interaction; inhibition, % at 8 µM; 3% of 330,000 active; O15151+Q00987; SaOS-2 split-luciferase Mdm2/MdmX complementation, luminescence; AID 485346;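 active means inhibition of at least 50% at 8 µM in the primary screen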
Target sequence (O15151 whole entry, looked up): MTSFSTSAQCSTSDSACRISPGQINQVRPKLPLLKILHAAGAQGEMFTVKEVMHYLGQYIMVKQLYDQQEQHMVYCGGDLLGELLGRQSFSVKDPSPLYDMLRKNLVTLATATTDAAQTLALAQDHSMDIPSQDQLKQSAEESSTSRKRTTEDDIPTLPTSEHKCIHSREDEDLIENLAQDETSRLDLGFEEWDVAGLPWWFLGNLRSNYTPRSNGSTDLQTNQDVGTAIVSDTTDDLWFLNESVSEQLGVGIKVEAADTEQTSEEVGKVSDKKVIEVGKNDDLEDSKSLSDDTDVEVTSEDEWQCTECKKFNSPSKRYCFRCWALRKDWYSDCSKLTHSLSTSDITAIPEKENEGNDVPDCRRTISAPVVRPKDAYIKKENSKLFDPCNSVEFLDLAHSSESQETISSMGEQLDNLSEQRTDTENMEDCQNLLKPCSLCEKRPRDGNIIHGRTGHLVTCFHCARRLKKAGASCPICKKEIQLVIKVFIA
Target sequence (Q00987 whole entry, looked up): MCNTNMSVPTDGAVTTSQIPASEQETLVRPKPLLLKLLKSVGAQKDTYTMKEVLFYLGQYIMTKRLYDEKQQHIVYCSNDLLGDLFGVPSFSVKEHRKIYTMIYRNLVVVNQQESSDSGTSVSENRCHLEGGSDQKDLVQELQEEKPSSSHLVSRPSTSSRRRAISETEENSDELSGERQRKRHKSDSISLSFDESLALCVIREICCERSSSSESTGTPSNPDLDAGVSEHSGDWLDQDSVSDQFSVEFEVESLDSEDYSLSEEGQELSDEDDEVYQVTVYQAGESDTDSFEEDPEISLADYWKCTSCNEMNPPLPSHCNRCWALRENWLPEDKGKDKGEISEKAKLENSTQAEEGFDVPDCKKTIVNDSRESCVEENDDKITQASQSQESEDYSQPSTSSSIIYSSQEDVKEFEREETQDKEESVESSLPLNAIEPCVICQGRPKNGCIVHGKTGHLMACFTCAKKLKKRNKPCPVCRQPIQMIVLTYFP
SKKanGAS inh – inhibitors of SKKanGAS S. pyogenes growth in kanamycin (SK-promoter or general growth effect); BacTiter-Glo, 6 h; inhibition, % at 7.5 µM; 1.3% of 300,000 active;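 active means mean replicate score, as percent of positive control median, at least 50; inconclusive means mean below 50 but one replicate at or above 50; inactive means mean and every replicate below 50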;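 further: strain carries kanamycin resistance gene driven by streptokinase promoter and grows in 40 µg/ml kanamycin; loss of luminescence reflects streptokinase promoter inhibition or plain growth inhibition; 0% = median of DMSO wells and 100% = positive control at its reference dose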
MPTP counter – membrane potential counter-screen of mitochondrial pore inhibitors; AID 624504; isolated mitochondria, Rhodamine 123 fluorescence; 78% of 5,000 active; shares compounds with MPTP inh; inhibition, % at 10 µM; in the data active means inhibition above about 22%;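 further: 0% = DMSO vehicle and 100% = positive control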
MPTP swell DR – MPTP inhibition, dose response swelling confirmation; IC50, µM; isolated mitochondria swelling, absorbance; shares compounds with MPTP inh; 58% of 780 active; AID 651561; in the data active means IC50 below about 20 µM
MPTP cs DR – MPTP inhibitor counter-screen activity, dose response; 49% of 780 active; IC50, µM; shares compounds with MPTP inh; AID 651564; isolated mitochondria counterscreen, fluorescence read-out; in the data active means IC50 below about 80 µM
Active calls of the source: *.

What do the screens show for `Cc1ccnc(NC(=O)CCC(=O)N(CC(=O)NC2CCCCC2)Cc2cccs2)c1`?
MPTP inh: 1.1; NR3A LBD binder: -0.1; CSC inhib: -12.3; Beta cell apopt: -22.9; Mdm2-MdmX inh: 28.9; SKKanGAS inh: -5.2

Results for CC(=O)C1CCC2C3CC=C4CC(SC(=N)N)CCC4(C)C3CCC12C (centres undefined) ?
MPTP inh: 79.9*; NR3A LBD binder: -5.6; MPTP counter: 23.8*

What do the screens show for `N#C/C(=C\c1ccc(N2CCCC2)c([N+](=O)[O-])c1)c1nc2ccccc2[nH]1`?
MPTP inh: 46.2; NR3A LBD binder: 3.3; Beta cell apopt: 6.6; Mdm2-MdmX inh: 36.6; SKKanGAS inh: 27.5

Results for CC(CC(F)(F)F)N1CCC(n2nccc2NC(=O)CCCc2ccccc2)CC1 (centres undefined) ?
MPTP inh: 0.2; NR3A LBD binder: 2.0; CSC inhib: -4.7; Beta cell apopt: -1.5; Mdm2-MdmX inh: 10.1; SKKanGAS inh: 13.6

How did CC(C)Nc1nc(NCCOc2ccccc2Cl)c2sc(-c3ccccc3)cc2n1 do in these assays?
MPTP inh: 60.1*; MPTP counter: 105.0*

Results for CC1(C)SC(=S)N(NC(=O)Nc2ccccc2)C1N(O)C(=O)Nc1ccccc1 (centres undefined) ?
MPTP inh: 58.3*; NR3A LBD binder: 6.0; CSC inhib: 11.9; Beta cell apopt: -0.2; Mdm2-MdmX inh: -5.9; SKKanGAS inh: 29.0; MPTP counter: 69.8*

Results for Cc1ccc(Oc2ccc(C(=O)NCc3ccncc3)cc2)cc1 ?
MPTP inh: 88.5*; NR3A LBD binder: -6.3; SKKanGAS inh: -0.7; MPTP counter: 74.9*

Results for S=C(NCc1ccco1)Nc1ccc(Oc2ccccc2)cc1 ?
MPTP inh: 77.8*; NR3A LBD binder: -0.7; CSC inhib: 19.3; Beta cell apopt: 2.1; Mdm2-MdmX inh: -0.6; SKKanGAS inh: 5.2; MPTP counter: 84.7*

How did Brc1ccc2nc(C3CCCCC3)c(Cc3ccccc3)n2c1 do in these assays?
MPTP inh: 3.1

How did COc1cccc(/C=C/c2nc3c(cnn3-c3ccccc3)c(=O)[nH]2)c1 do in these assays?
MPTP inh: 3.2; NR3A LBD binder: 0.6; CSC inhib: 18.1; Beta cell apopt: 2.8; Mdm2-MdmX inh: 40.6; SKKanGAS inh: -13.3

How did COC(=O)[C@@]12C[C@@H](CC(=O)NCC3CCCCC3)C(=O)N(Cc3ccccc3)C1=CCC(C)(C)C2 do in these assays?
MPTP inh: 0.7

What do the screens show for `O=C(Cc1ccc([N+](=O)[O-])cc1)Nc1cccc(C(F)(F)F)c1`?
MPTP inh: 81.3*; NR3A LBD binder: -1.2; CSC inhib: -1.8; Beta cell apopt: 9.0; Mdm2-MdmX inh: -9.9; SKKanGAS inh: 0.4; MPTP counter: 81.6*

How did CCOC(=O)N1CCc2c(sc3nc(SC(C)C)n(N)c(=O)c23)C1 do in these assays?
MPTP inh: 62.0*; NR3A LBD binder: -4.3; CSC inhib: 22.7; Beta cell apopt: 16.9; Mdm2-MdmX inh: 19.8; SKKanGAS inh: 2.4; MPTP counter: 25.3*

How did COc1ccccc1C=NN=C(NN=Cc1ccccc1OC)NN=Cc1ccccc1OC do in these assays?
MPTP inh: 94.4*; NR3A LBD binder: -2.4; MPTP counter: 97.3*

How did CSc1ccc(CN2C(=O)C(F)(F)Oc3c(C(C)=O)cccc32)cc1 do in these assays?
MPTP inh: 73.5*; MPTP counter: 75.5*

Results for CC1CCC(C(C)C)C(OC(=O)C[n+]2cccc(C(N)=O)c2)C1 (centres undefined) ?
MPTP inh: 0.6; NR3A LBD binder: -2.7; Beta cell apopt: -7.3; Mdm2-MdmX inh: 11.6; SKKanGAS inh: 3.4

What do the screens show for `O=C(Nc1ccc2oc(-c3ccccc3)nc2c1)c1ccncc1`?
MPTP inh: 0.7; NR3A LBD binder: 0.8; CSC inhib: -1.6; Mdm2-MdmX inh: 8.5; SKKanGAS inh: -18.2

What do the screens show for `Cc1ccc(-n2ccnc2SCC(=O)c2c(N)n(C3CC3)c(=O)[nH]c2=O)cc1C`?
MPTP inh: -2.2; NR3A LBD binder: 1.1; Beta cell apopt: -2.9; Mdm2-MdmX inh: -7.3

Results for CCC(C)c1ccccc1NC(=O)c1cc(C)no1 (centres undefined) ?
MPTP inh: 0.5; NR3A LBD binder: -1.7; CSC inhib: -2.5; Beta cell apopt: 3.1; Mdm2-MdmX inh: -17.9; SKKanGAS inh: -0.3

What do the screens show for `COc1ccc(N=Nc2cnc(C)nc2-c2ccccc2)cc1`?
MPTP inh: 2.7; NR3A LBD binder: 3.9; CSC inhib: 0.8; Beta cell apopt: 6.3; Mdm2-MdmX inh: 16.6; SKKanGAS inh: 42.3

How did Cc1ccc(CC(=O)Nc2cc(C)on2)cc1 do in these assays?
MPTP inh: 1.6; NR3A LBD binder: -1.1; CSC inhib: -0.5; Beta cell apopt: -3.9; Mdm2-MdmX inh: 8.7; SKKanGAS inh: -0.5

How did Cc1ccc(-c2noc(CCC(=O)NCCCN3CCN(c4ccc(F)cc4)CC3)n2)cc1 do in these assays?
MPTP inh: 93.0*; NR3A LBD binder: -3.8; CSC inhib: -1.8; Beta cell apopt: 3.0; Mdm2-MdmX inh: 19.3; SKKanGAS inh: 0.8; MPTP counter: 7.9; MPTP swell DR: 6.97*; MPTP cs DR: 28.4*

How did O=C(O)CCC(=O)N1N=C(c2ccc(Br)cc2)CC1c1cccs1 (centres undefined) do in these assays?
MPTP inh: 81.3*; NR3A LBD binder: -0.2; CSC inhib: 6.2; Beta cell apopt: -3.3; Mdm2-MdmX inh: -32.4; SKKanGAS inh: -11.5; MPTP counter: 3.0; MPTP swell DR: >100; MPTP cs DR: >80

What do the screens show for `N#C/C(=C(/O)c1ccc(F)cc1)c1nc2ccccc2s1`?
MPTP inh: 78.4*; NR3A LBD binder: 2.4; CSC inhib: -2.7; Beta cell apopt: 14.1; Mdm2-MdmX inh: -5.9; SKKanGAS inh: 27.4; MPTP counter: 96.1*

High-throughput results: PubChem BioAssay, several laboratories
